KLF5 inhibitor = suppresses KLF5 promoter-driven expression. DLD-1 KLF5 promoter-luciferase reporter, luminescence. inhibition, % at 5 µM. 290,000 compounds, 0.23% hits;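 active = inhibition above a per-plate limit of that plate's mean compound inhibition plus 3 SD, cut at about 60% in these data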;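 also: higher means less KLF5 promoter-driven luciferase light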
SKKanGAS inh = blocks kanamycin growth of S. pyogenes SKKanGAS strain; BacTiter-Glo, 6 h; inhibition, % at 7.5 µM; 300,000 compounds, 1.3% hits; AID 1662;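 active = mean replicate score, as percent of positive control median, at least 50; inconclusive = mean below 50 but one replicate at or above 50; inactive = mean and every replicate below 50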;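 also: strain carries kanamycin resistance gene driven by streptokinase promoter and grows in 40 µg/ml kanamycin; loss of luminescence reflects streptokinase promoter inhibition or plain growth inhibition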
aSyn UTR inh = MLPCN primary screen, SNCA 5' untranslated region | alpha-synuclein 5'UTR reporter, inhibitor activity | inhibition, % (tested at 7.5 µM) | 300,000 compounds, 0.82% hits; in the data active = inhibition above about 60%; inconclusive = no clear call, values can overlap the other calls;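 also: H4 neuroglioblastoma cells stably carrying SNCA 5'UTR luciferase fusion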
CSC inhib = blocks cancer stem cells; cancer stem cell-like cells viability, luminescence; inhibition, % at 7.5 µM; 300,000 compounds, 1.1% hits; AID 2717; in the data active = inhibition above about 75%; inconclusive = no clear call, values can overlap the other calls; tested in HMLE shEcad cells
IEC-6 tox = IEC-6 cytotoxicity, counter-screen for KLF5 inhibitors | luminescence viability | inhibition, % at 5 µM | 290,000 compounds, 0.78% hits | AID 1825; in the data active = inhibition above about 22%
Each line names hits and unclear results; the compound was inactive in the other large screens. Sampled rows, rich in hits. Any-hit rate of the full collection: about 3%.

COCc1c(C(=O)OC)nnn1-c1ccc(C(F)(F)F)cc1[N+](=O)[O-]	none
CCN(CC)c1ccc(/C=N/Nc2nc3ccccc3[nH]2)cc1	SKKanGAS inh 95, IEC-6 tox 41 (no result: CSC inhib)
CC[C@@H](C)[C@H](CN[C@H](CNC)C(C)C)NC[C@@H](C)c1ccc(CC(C)C)cc1	SKKanGAS inh 64
O=C(NNC(=S)NC1CCCCC1)c1sc2ccccc2c1Cl	none
Cc1cc(=O)[nH]c(-c2cccnc2)n1	none
Cc1ccccc1Nc1c(-c2ccccn2)nc2ccccn12	aSyn UTR inh 64
COc1ccc(N=Nc2n(C)c3ccccc3[n+]2C)cc1	aSyn UTR inh 103 (no result: CSC inhib)
COc1cccc2sc(Nc3nc(-c4ccncc4)cs3)nc12	aSyn UTR inh 105.0, IEC-6 tox 53.7
O=c1c2c(nc3c(-c4ccc(Cl)cc4)c[nH]n13)CCCC2	SKKanGAS inh 71, aSyn UTR inh 66 (no result: CSC inhib)
Cc1nc(NC(=O)c2ccc(Cl)cc2)sc1-c1csc(Nc2cccc(F)c2)n1	SKKanGAS inh 73
NNC(=O)c1[nH]c2ccc(Cl)cc2c1-c1ccccc1	aSyn UTR inh 77
Nc1ncnc(Oc2cccc3cccnc23)c1[N+](=O)[O-]	none
O=C(NC(Cc1ccccc1)C(=O)O)/C(=C/c1ccc(Br)cc1)NC(=O)c1ccc(Br)o1 (stereo not given)	none
Cc1ccc(OCCn2c(=S)[nH]c3ccccc32)c(C(C)C)c1	SKKanGAS inh 101, CSC inhib 101
C=C(C)[C@@H]1CC=C(CN2CCC(CCOC)(C(=O)OCC)CC2)CC1	none (no result: aSyn UTR inh)
Cc1ccc(NC(=O)Cn2c(O)c(N=NC(=O)c3cc4ccccc4cc3O)c3ccccc32)cc1	CSC inhib 99 (no result: SKKanGAS inh, aSyn UTR inh)
COc1ccc(CCC(=O)N/N=C/c2ccc3c(c2)OCO3)cc1	none (no result: KLF5 inhibitor, IEC-6 tox)
Cc1cccc2[nH]c(CCNC(=O)C3CCC(=O)N(CCc4cccc(F)c4)C3)nc12 (stereo not given)	none
COc1ccc(N2CCN(S(=O)(=O)CCNC(=O)Cc3ccc([N+](=O)[O-])cc3)CC2)cc1	aSyn UTR inh 65.3
CC(C)COC(=O)c1cccc2c1-c1ccccc1/C2=N\O	SKKanGAS inh 74, CSC inhib 120
O=C(CN1C(=O)c2ccccc2S1(=O)=O)c1ccc(O)c(O)c1	aSyn UTR inh 64
COc1cc(/C=N/Nc2nc3ccccc3[nH]2)ccc1O	none
CCNC(=O)C(=O)N/N=C/c1cc([N+](=O)[O-])ccc1O	none (no result: CSC inhib)
CC(=O)Nc1ccc(S(=O)(=O)NC2=C(N3CCN(C)CC3)C(=O)c3ccccc3C2=O)cc1	aSyn UTR inh 71
CCn1ccnc1CNC(=O)c1ccc2oc(C(C)C)nc2c1	none
CC(C)(Oc1ccc(Cl)cc1)C(=O)NC1=NN(c2ccccc2)C(=O)C1	SKKanGAS inh 95, CSC inhib 112
COc1ccc(/C=C/c2nc3cc(-c4ccccc4)ccc3o2)cc1O	SKKanGAS inh 88, CSC inhib 102
COc1cccc(CNC(=O)C2CCN(S(=O)(=O)c3ccc(Br)s3)CC2)c1	none
O=Cc1[nH]c2ccccc2c1N(C(=O)CCl)c1ccc([N+](=O)[O-])cc1	aSyn UTR inh 84
COc1ccc(C(=O)NC(=S)NNC(=O)c2ccccc2O)cc1	SKKanGAS inh 102
CCc1c(C2(O)CCCCC2)[nH]c2ccc(C(F)(F)F)cc12	SKKanGAS inh 69, CSC inhib 84
Cc1ccn2c(Nc3ccccc3)c(-c3ccccn3)nc2c1	SKKanGAS inh 76, CSC inhib 81
O=C(N/N=C/c1ccc(F)cc1)c1sccc1OCc1ccc(F)cc1	none
O=C(CNC(=O)c1cccc(Cl)c1)N/N=C/C=C/c1ccccc1	none
CCCCNC(=O)C1CC(=O)N(CCc2ccc(C)cc2)C1 (stereo not given)	none (no result: CSC inhib)
CCCn1c(=O)c(C(=O)NNC(=O)Cc2ccccc2)c(O)c2ccccc21	none
C/C(=N/NC(=O)c1cc(C2CC2)[nH]n1)c1cccs1	aSyn UTR inh 84
NNc1nc(-c2ccccc2Cl)nc2sc3c(c12)CCCC3	CSC inhib 76
O=C(NCC1CCCO1)C1CC(=O)N(c2ccccc2)C1 (stereo not given)	none (no result: CSC inhib)
Cc1cc(C)c(/C=N/NC(=O)c2nnn(-c3nonc3N)c2CN2CCC(C)CC2)c(C)c1	none
Cc1ccc(Nc2nc3ccccc3[nH]2)nc1	SKKanGAS inh 66
CCn1c(SCC(=O)Nc2oc(-c3ccccc3)c(-c3ccccc3)c2C#N)nnc1-c1cc(OC)cc(OC)c1	none (no result: CSC inhib)
O=C(N/N=C/c1ccc[nH]1)c1sc2ccccc2c1Cl	CSC inhib 93
CCC(=O)C(C#N)(c1ccc(OC)c(OC)c1)C(C)C (stereo not given)	none (no result: KLF5 inhibitor, SKKanGAS inh, aSyn UTR inh, IEC-6 tox)
Cc1ccc(NC(=O)CCCN2C(=O)/C(=C/C=C/c3ccccc3)SC2=S)cc1	none
COc1ccc(CN2CC(C(=O)N3CC(C)CC(C)C3)CC2=O)cc1 (stereo not given)	none
O=C(Nc1ccc(Cl)cc1)c1cc2c(cc1O)[nH]c1ccccc12	SKKanGAS inh 100, CSC inhib 116
O=C(Nc1ccncc1)Nc1cccc(C(F)(F)F)c1	none
Cc1cc(C)c2[nH]c(O)c(N=Nc3ccc(C(=O)O)cc3)c2c1	SKKanGAS inh 73.5
Cc1ccsc1C(=O)NCc1ccc(F)cc1	none
Cc1ccc(NC(=O)CN(c2ccc(Cl)cc2)S(=O)(=O)c2cc([N+](=O)[O-])ccc2Cl)c(C)c1	none
O=S(=O)(c1ccc(Cl)c(Cl)c1)c1snnc1-c1ccccc1	aSyn UTR inh 118 (no result: CSC inhib)
CCCOC(=O)c1ccc2c(c1)C(=O)N(c1ccccc1)C2=O	none (no result: CSC inhib)
CC1CCN(c2ccccc2NC(=S)NC(=O)C(C)(C)C)CC1	SKKanGAS inh 58
C[C@@H](C[C@@H](O)[C@H](O)C(C)(C)O)[C@@H]1CC[C@]2(C)C3=CC[C@H]4C(C)(C)C(=O)CC[C@]4(C)[C@H]3CC[C@@]12C	SKKanGAS inh 96
CC1Sc2ccc(C(=O)Nc3ccccc3OC(F)F)cc2NC1=O (stereo not given)	none (no result: KLF5 inhibitor, IEC-6 tox)
O=C(Nc1nc2ccccc2[nH]1)c1cccc(Cl)c1	SKKanGAS inh 64
NC(=O)Nc1ccc(C(=O)OCC(=O)Nc2ccc(Cl)cn2)cc1	none
Cn1nnnc1Sc1ncnc2scc(-c3cccc(Br)c3)c12	CSC inhib 89 (no result: KLF5 inhibitor, SKKanGAS inh, aSyn UTR inh, IEC-6 tox)
CCOC(=O)C1=C(C)NC(C)=C(C(=O)OCC)C1c1ccc([N+](=O)[O-])s1	SKKanGAS inh 51
COc1ccc(-n2nc(C(=O)N3CCC(N4CCCCC4)CC3)c3c4ccccc4n(C)c3c2=O)cc1	none
O=C1C2C(C(=O)N1CCN1CCN(Cc3ccc([N+](=O)[O-])cc3)CC1)[C@H]1C=C[C@@H]2C1 (stereo not given in full)	none
N=c1c2c(ncn1Cc1ccco1)Oc1c(ccc3ccccc13)C2c1ccccc1 (stereo not given)	CSC inhib 102

From PubChem BioAssay
